Experimental data: PubChem BioAssay (NCI)
The panel holds about 79,000 compounds, 15% with a hit somewhere; the sample as a whole holds those more often. Calls of active or inactive are those of the source. Rule as the data show it: active = growth inhibition above about 70%; inactive = the rest.

Experiments:
[1] = NCI Yeast Anticancer Drug Screen. Data for the rad50 strain (AID 155);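 also: 0% = growth of vehicle-only cultures of the same strain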; conditions: S. cerevisiae rad50 strain growth inhibition; at 50.0 µM; hits give high values
Outline: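 Relative growth inhibition (compound vs vehicle) was measured in yeast with a defined repair-gene alteration.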

[2] = NCI Yeast Anticancer Drug Screen. Data for the mec2-1 strain (AID 157); conditions: S. cerevisiae mec2-1 strain, at 50.0 µM, hits give high values
Outline: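 Yeast mec2-1 mutant treated with compound. Readout: growth inhibition vs vehicle controls.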

[3] = NCI Yeast Anticancer Drug Screen. Data for the sgs1 mgt1 strain (AID 161);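 also: 0% = growth of cultures given vehicle only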; conditions: S. cerevisiae sgs1 mgt1 strain, at 50.0 µM, hits give high values
Outline: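 Inhibition of yeast growth, normalised to vehicle-treated controls, is reported for a strain bearing genetic alterations in DNA damage repair.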

[4] = NCI Yeast Anticancer Drug Screen. Data for the cln2 rad14 strain (AID 165);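 also: 0% = growth equal to vehicle treated cultures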; conditions: S. cerevisiae cln2 rad14 strain, at 50.0 µM, hits give high values
Outline: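 cln2 rad14 yeast strain; compound exposure; growth inhibition read vs vehicle controls.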

[5] = NCI Yeast Anticancer Drug Screen. Data for the bub3 strain (AID 167); conditions: S. cerevisiae bub3 mutant strain, at 50.0 µM, hits give high values
Outline: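 Screening used yeast with an engineered genetic alteration affecting cell cycle control. Compound-exposed cultures were compared with vehicle cultures, and reduced growth was taken as inhibition.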

[6] = NCI Yeast Anticancer Drug Screen. Data for the mlh1 rad18 strain (AID 175); conditions: S. cerevisiae mlh1 rad18 strain growth inhibition; at 50.0 µM; hits give high values
Outline: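 Yeast w/ defined DNA-repair lesions; compound exposure; growth vs vehicle controls → % inhibition.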

Measured: growth inhibition

CC1(C)CC2=C(SC3C=CC=CC3N2)C(=O)C1C(=O)C(N)=O (configuration not stated)
inactive: [1] -34.7% | [2] -15% | [3] -5.05% | [4] -3.65% | [5] -23.1% | [6] -33.8%

C=C(C)/C=N/NS(=O)(=O)c1ccc(C)cc1
inactive: [1] -14.6% | [2] 9.65% | [3] 6.7% | [4] -26.1% | [5] -18.1% | [6] 4.9%

CC(=O)NC(C)c1ccc2ccccc2c1 (configuration not stated)
inactive: [1] -5.4% | [2] 14.8% | [3] 1.8% | [4] 7.55% | [5] -8.5% | [6] 11.4%

NC(N)=NC(CC(=O)O)c1ccccc1 (configuration not stated)
inactive: [1] -1.15% | [2] -20% | [3] -26.4% | [4] -26.2% | [5] -46.4% | [6] 10.2%

COc1ccc(Cc2c3cc(OC)c(OC)cc3cc[n+]2C)cc1
inactive: [1] -0.05% | [2] -28.4% | [3] -17.9% | [4] -2.45% | [5] -10.8% | [6] -6.15%

CCCCCCCOC(=O)c1ccccc1Cl
inactive: [1] 7.3% | [2] -10.1% | [3] 23.4% | [4] -6.7% | [5] 13.9% | [6] 2%

CCOC(=O)C(NC(=O)Nc1ccccc1F)(OC)C(F)(F)F (configuration not stated)
inactive: [1] -23.1% | [2] -38.3% | [3] -75.4% | [4] -4.3% | [5] -28% | [6] -59.6%

O=P1(c2ccccc2)C(c2ccccc2)=CC=C1c1ccccc1
inactive: [1] 23.4% | [2] 9.8% | [3] 18.1% | [4] 6.6% | [5] 12.3% | [6] 31.2%

c1ccc(SCCP(CCP(c2ccccc2)c2ccccc2)c2ccccc2)cc1 (configuration not stated)
inactive: [1] 34.9% | [2] 2.6% | [3] 14.3% | [4] 22.4% | [5] 37.8% | [6] 57.1%

CC(C)CCOC(=O)NC(Nc1ccc(F)cc1)(C(F)(F)F)C(F)(F)F
inactive: [1] -10.6% | [2] -15.9% | [3] -40.5% | [4] -13.3% | [5] -5.2% | [6] -25.9%

O=C(c1ccccc1)N1C(=O)c2ccccc21
inactive: [1] -11.1% | [2] 5.75% | [3] -12.8% | [4] -16.3% | [5] 9.5% | [6] -15.5%

Cc1c(-c2ccccc2)[nH]c2cc(Cl)ccc2c1=O
inactive: [1] -28.9% | [2] 2.55% | [3] -16.4% | [4] 13% | [5] 16.9% | [6] -10.3%

CCCCB1OB(CCCC)OB(CCCC)O1
inactive: [1] -1.65% | [2] -17.8% | [3] -6.2% | [4] 5.25% | [5] 7.15% | [6] 4.25%

O=C1c2ccsc2C(=O)c2sc(CO)cc21
active: [1] 90.3% | [2] 91.2% | [3] 91% | [4] 91.8% | [5] 90% | [6] 83%

C[N+]([O-])=C(c1ccccc1)c1ccccc1
inactive: [1] -15.7% | [2] 5.55% | [3] -9.4% | [4] 4.5% | [5] -30.8% | [6] -4.9%

c1ccc(Nc2nnc(-c3nsc4ccccc34)o2)cc1
inactive: [1] -34.5% | [2] -40.9% | [3] -42.8% | [4] -1.4% | [5] -31.9% | [6] -35.9%

CN(C)CCSC(CO)c1ccccc1 (configuration not stated)
inactive: [1] -12.7% | [2] -13.4% | [3] 2.85% | [4] 9.2% | [5] -1.15% | [6] -6.5%

CCN1C(=O)c2ccccc2C1=O
inactive: [1] 11.8% | [2] -9.85% | [3] -5.25% | [4] -16.9% | [5] 5.95% | [6] 24.1%

Cc1ccccc1I
inactive: [1] -15.2% | [2] -32.3% | [3] -3.2% | [4] 9% | [5] 0.5% | [6] 9.2%

C=CCc1cc(C(Cc2ccccc2)NC(C)C)cc(OCc2ccccc2)c1OCc1ccccc1 (configuration not stated)
inactive: [1] 10.1% | [2] 11.5% | [3] 16.9% | [4] -3.95% | [5] 47.6% | [6] 50.9%

C=CCOc1cc(NC(=S)c2ccoc2C)ccc1OC
inactive: [1] -17.4% | [2] -3.15% | [3] -10% | [4] -2.7% | [5] -3.35% | [6] -52.9%

CCOC(=O)C(CO)C1CCCC1 (configuration not stated)
inactive: [1] 10.3% | [2] -2.65% | [3] 7.9% | [4] -5.4% | [5] 5.05% | [6] 2.75%

O=C(Cc1ccccc1)Nc1ccccc1Cl
inactive: [1] -8.1% | [2] 0.35% | [3] 4.55% | [4] 21.2% | [5] 14.7% | [6] 1.95%

Oc1ccccc1CN=Cc1ccccc1
inactive: [1] 7.45% | [2] 4.1% | [3] -4.25% | [4] -0.5% | [5] -27.2% | [6] 4.85%

N#CC1C(=O)NC(=S)NC1c1ccc2c(c1)CCC2 (configuration not stated)
inactive: [1] -12.9% | [2] -6.7% | [3] -22.9% | [4] -18.8% | [5] -7.15% | [6] 4.1%

COc1cccc(CNc2ncnc3nc[nH]c23)c1
inactive: [1] 16.5% | [2] 1.85% | [3] 14.7% | [4] 4% | [5] -3.85% | [6] 24.6%

CCOC(=O)c1cc2nc(NC(=O)c3ccccc3)sc2n1C
inactive: [1] 4.85% | [2] 8.3% | [3] 7.3% | [4] 10.3% | [5] 6.4% | [6] 16.8%

Cc1cccc(C[P+](C/C=C/c2ccccc2)(c2ccccc2)c2ccccc2)c1
active: [1] 98.8% | [2] 99.7% | [3] 99.7% | [4] 99% | [5] 99.5% | [6] 99.5%

Nc1cc(=O)[nH]c(N)n1
inactive: [1] 10.2% | [2] -23.9% | [3] -19.6% | [4] -83.9% | [5] -5% | [6] -21.9%

NC(=O)c1nc(C2OC(CO)C(O)C2O)cs1 (configuration not stated)
inactive: [1] -0.7% | [2] -1.2% | [3] -2.25% | [4] -27.9% | [5] 6.75% | [6] 0.15%

O=C(c1cccc(F)c1)c1ccccc1Cc1ccccc1
inactive: [1] -4.45% | [2] 4.2% | [3] -8.05% | [4] 19.4% | [5] -3.1% | [6] -11.4%

CCCCCCCCCCCCCCCCOc1ccc(OC)cc1C(=O)NNC(=S)SC
inactive: [1] 14.7% | [2] -0.1% | [3] 24.6% | [4] 8.55% | [5] 34% | [6] 21.2%

O=C(SCc1ccccc1)C(O)c1ccccc1 (configuration not stated)
inactive: [1] 1.95% | [2] 6.9% | [3] 15.7% | [4] -24.6% | [5] 19.3% | [6] 5.2%

COc1cccc(Cc2cncc3c(O)c(OC)ccc23)c1O
inactive: [1] 2.3% | [2] -6.4% | [3] -8.05% | [4] 3% | [5] -1.9% | [6] 9.95%

CSc1nc(=O)cc(N)n1C
inactive: [1] 1.65% | [2] -1.55% | [3] 9.55% | [4] -23.7% | [5] -7.2% | [6] 7.9%

COc1ccc(NC(=O)Oc2ccc(OC)cc2)cc1
inactive: [1] 5.75% | [2] 12.2% | [3] 0.75% | [4] 11.2% | [5] 5.5% | [6] -16.1%

CS(=O)(=O)C1CCCCC1SC#N (configuration not stated)
inactive: [1] -5.1% | [2] -16.7% | [3] -14.5% | [4] -19% | [5] 4.1% | [6] 3.45%

CCC(=O)CC(=O)C(=O)OC
inactive: [1] 6.25% | [2] 14.6% | [3] -8.45% | [4] -15.7% | [5] 3.5% | [6] 17%

CCC(=O)OCCOC(=O)CC
inactive: [1] 26.8% | [2] 16.7% | [3] 6.9% | [4] 18.6% | [5] 23.6% | [6] 9.25%

NC(=O)CSCC(N)C(=O)O (configuration not stated)
inactive: [1] -9.75% | [2] -26.4% | [3] -13.1% | [4] -21.9% | [5] -28.5% | [6] -20%

ClC1C2C=CC(C2)C12OCCO2 (configuration not stated)
inactive: [1] 2.35% | [2] 11.7% | [3] -1.6% | [4] 6.85% | [5] -10.7% | [6] -18.4%

Cc1ccc2cc(N)ccc2c1
inactive: [1] -2.9% | [2] 8.05% | [3] 2.9% | [4] -9.85% | [5] 20.1% | [6] 23.1%
